Laboratory results: PubChem BioAssay AID1159580 (chemical genetic matrix, 2015)
The whole screen tested about 5,500 compounds, of which about 2,000 (36%) were called active. Roughly 18% stayed inconclusive and do not appear here. No stated cut-off is given here; in the data, active means normalized growth mostly below about 0.91 (no sharp cut-off); inconclusive means no clear call, values can overlap the other calls; inactive means mostly above about 0.92. Some of the results follow.

Test: chemical genetic growth profiling, strain panel (AID 1159580);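 further: tested at 20 µM; growth read once vehicle control cultures reached saturation at 30 °C; 1 = growth at the plate median or of vehicle wells; lower values mean less growth of the strain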
Conditions: S. cerevisiae deletion strains, growth OD

Measured: normalized growth

CCC(C)N(C)C(=O)c1cc2ccccc2c(-c2ccccc2Cl)n1 (centres undefined)
inactive: locus YAL040C, strain CLN3, active compounds read low 0.965 | locus YDR363W, strain ESC2, active compounds read low 0.973 | locus YER002W, strain NOP16, active compounds read low 1.03 | locus YGR078C, strain PAC10, active compounds read low 0.998 | locus YNL175C, strain NOP13, active compounds read low 1 | locus YNL197C, strain WHI3, active compounds read low 0.95 | locus YNL224C, strain SQS1, active compounds read low 0.988 | locus YNL322C, strain KRE1, active compounds read low 0.987 | locus YOR083W, strain WHI5 (second series), active compounds read low 0.955
